Bioassay records from PubChem BioAssay.
DT40 TDP1 no CPT: qHTS for Inhibitors of human tyrosyl-DNA phosphodiesterase 1 (TDP1): qHTS in cells in absence of CPT | AID 686978, 2013 | Potency, µM (doses to about 46.2 µM), most hits filed as inhibitors | DT40 Tdp1-/- hTDP1 cells, no CPT, ATP luminescence, 48 h | 420,000 tested, 15% active; note: nearly all actives have a fitted effect of over 55% in size
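Cells were dispensed at 400 per well, compounds added by pin tool, plates incubated ≥48 hr at 37 °C, then CellTiter-Glo added for 30 min at room temperature before luminescence reading. Line: DT40 Tdp1-/- complemented with hTDP1; camptothecin omitted.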
IL1B secr inh: inhibitors of inflammasome signaling (IL-1 beta secretion); THP-1 LPS/ATP IL-1B secretion, AlphaLISA, 16 h; active compounds read low; activity change, % at 57.5 µM; 360,000 tested, 4.7% active; in the data active = activity change below about -50%; inconclusive = mostly about -30% to -49%
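Secreted IL-1B measured by AlphaLISA bead assay after 16 h compound exposure of THP-1 cells; compounds (final up to 57.5 uM) added 1 h before LPS (250 ng/mL) and ATP (1.25 mM) stimulation; lower signal means less secretion.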
HT1080-NT tox: kills 2HG-producing HT-1080-NT fibrosarcoma cells. HT-1080-NT fibrosarcoma viability, CellTiter-Glo ATP luminescence, 48 h. Potency, µM (highest dose often 46.1 µM), actives largely listed as cytotoxic. 360,000 tested, 1.6% active;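 note: NT is the 2HG producing partner of a matched IDH1 knockdown line; nearly all actives have a fitted effect of over 55% in size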
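Luminescent CellTiter-Glo readout after 48 hours of compound exposure at 37 degrees C defined viability of HT-1080-NT cells. Activity was normalized to DMSO wells and cell-free media wells; concentration-response curves were fitted and assigned curve classes.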
DT40 TDP1 CPT: growth inhibition of DT40 Tdp1-/-;hTDP1 cells with camptothecin (screen for TDP1 inhibitors) | chicken DT40 Tdp1-/-;hTDP1 cells + 20 nM CPT, ATP luminescence, 48 h | Potency, µM (titrated, usually from 46.2 µM), usual class: inhibitors | 420,000 tested, 12% active | AID 686979; note: nearly all actives have a fitted effect of over 55% in size
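Cell growth measured by CellTiter-Glo luminescence after a minimum 48 h, 37 C compound exposure with 20 nM CPT in Tdp1-knockout DT40 cells stably expressing hTDP1, seeded 400/well; qHTS titration format.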
HT1080 IDH1KD tx: toxicity to HT-1080 IDH1 knockdown cells (counter line); HT-1080 IDH1 knockdown viability, ATP luminescence, 48 h; Potency, µM (series often up to 46.1 µM), hits mostly cytotoxic; 360,000 tested, 2% active
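After a 2 h attachment period, IDH1KD HT-1080 cells took pin-transferred compound for 48 h at 37 °C; ATP-based luminescence after 10 min room-temperature reagent incubation reported viability.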
Hits are given with their value; – = inactive; ? = inconclusive; · = not tested or not shown; ! = not active in a repeat; [ ] = remark or other dose. Rows were chosen to be rich in hits. Some 19% of all compounds tested hit in one or more screens of this group. Unless noted, calls come from the whole dose curve; as a rule, active = well fitted curve in the direction sought with a large enough effect; inconclusive = small, poorly fitted or top-dose-only effect, or another doubt; inactive = no such curve, though single readings can be large; an effect the other way counts as inactive or inconclusive.

SMILES | DT40 TDP1 no CPT | IL1B secr inh | HT1080-NT tox | DT40 TDP1 CPT | HT1080 IDH1KD tx
CCOc1cc(S(=O)(=O)NCc2ccc(OC)cc2)c(OCC)cc1-n1cnnn1 | 2.06µM | – | 12.6µM | 4.11µM | 8.91µM
CCOC(=O)c1cccc(NC(=O)C2CCCN(c3nnc(N4CCCC4=O)s3)C2)c1 (configuration not stated) | – | – | – | ? | –
CC(C)(C)CC(C)(C)N=C1NS(=O)(=O)c2cc([N+](=O)[O-])ccc21 | 15µM | – | – | ? | –
C=CCOC(=O)C1=C(C)NC(SCC)=C(C#N)C1c1ccc(Cl)cc1 (configuration not stated) | 0.517µM | – | 9.2µM | 0.731µM | 8.2µM
COc1cc2c(cc1OC)C(c1ccc3c(c1)OCO3)CC(=O)N2 (configuration not stated) | ? | – | ? | – | ?
O=C(CSc1ccc2nnc(-c3ccc(F)cc3)n2n1)N1CCCc2ccccc21 | 16µM | – | – | 18µM | –
CN(C)/C=N/c1nc2c(ncn2C2CC(O)C(CO)O2)c(=O)[nH]1 (configuration not stated) | – | · | · | – | ·
O=C(/C=C/c1cccc([N+](=O)[O-])c1)Nc1cccc(NC(=O)c2ccco2)c1 | 16µM | -95 | – | ? | –
CCN(CC)c1cc2c(cc1F)c(=O)c(S(=O)(=O)c1cc(C)ccc1C)cn2Cc1ccccc1 | 18µM | · | · | ? | ·
Cn1nccc1C(=O)NCC1CCC2(CCN(Cc3cccc4ncccc34)CC2)O1 (configuration not stated) | – | · | · | – | ·
Cc1ccc(-c2nn(-c3ccc(F)cc3)cc2C(=O)NCCCN2CCCC2=O)cc1 | – | – | – | 0.21µM | –
Cc1oc(-c2ccccc2F)nc1CSc1nnc(C)n2c1cc1occc12 | – | · | · | – | ·
COC(=O)C1=CN(c2cccc(OCc3ccccc3)c2)C(N)=C(C#N)C1c1ccccc1 (configuration not stated) | ? | – | – | ? | –
CCOC(=O)c1nc(N)c(C(=O)OCC)[nH]1 | 29µM | – | – | ? | –
COc1cc2nc(NC(=O)c3ccc(S(=O)(=O)N4CCc5ccccc54)cc3)sc2cc1OC | 15µM | · | · | 21µM | ·
CCOc1c(CNCCSc2nnnn2C)cccc1OC | – | · | · | – | ·
CN1/C(=C\C=[N+](C)c2ccccc2)C(C)(C)c2ccccc21 | 1.3µM | -95 | 7.1µM | 1.2µM | ?
Cc1c(CN2CCOc3c(O)cc(-c4nc5ccccc5s4)cc3C2)cnn1C | ? | · | · | –[9.04 µM] | ·
COc1ccc(Cn2ccc3nc(C)c(C(=O)Nc4ccc(F)cc4)cc3c2=O)cc1 | – | · | · | – | ·
CCOC(=O)/C(C#N)=C/c1cn(CCOc2ccc(OC)cc2)c2ccccc12 | ? | – | – | 14.6µM | –
COC(=O)[C@]1(C)CCC[C@@]2(C)C3CC[C@@]4(C)C[C@]3(CCC21)CC4=NO (some centres not stated) | 21µM | – | – | ? | –
Cc1ccc(N=Nc2cc(C)ccc2O)c(C)c1 | – | – | – | – | –
CC(=O)N1CCC[C@H]1C(=O)NCC1Cc2cc(-c3cccc(OC(F)(F)F)c3)ccc2O1 (some centres not stated) | 16.4µM | · | · | ? | ·
COc1ccc(C(C)=O)cc1Cn1c(C)c(C(=O)NCc2ccc(C(C)C)cc2)sc1=O | ? | – | – | ? | –
CCNc1nc(N2CCCC2)nc(N2CCCC2)n1 | ? | – | – | ? | –
SMILES | DT40 TDP1 no CPT | IL1B secr inh | HT1080-NT tox | DT40 TDP1 CPT | HT1080 IDH1KD tx
CCOC(=O)N1CCN(C(=O)/C(=C/c2ccc(N(C)C)cc2)NC(=O)c2ccccc2)CC1 | – | – | – | – | –
C=CC1(C)CN(Cc2ccco2)S(=O)(=O)c2c(F)cccc2O1 (configuration not stated) | ? | – | – | 18µM | –
Cc1cc(O)ccc1N1C(=O)c2cccc3cc([N+](=O)[O-])cc(c23)C1=O | ? | – | – | ? | –
CCC(CC)C(=O)Nc1ccc2nc(SCC(=O)N3CCCC3)sc2c1 | 21µM | · | · | ? | ·
Cc1ccc(-c2nc3sc(C(N)=O)c(N)c3c3c2CCCC3)cc1 | ? | – | – | ? | –
CCCCCCSc1cc(-c2nc3cc(C)ccn3c2NC2CCCCC2)ccc1OC | 16µM | – | – | ? | –
CN1CCN(Cc2c(O)ccc3occ(C(=O)c4ccccc4)c23)CC1 | – | – | – | ? | –
COc1ccc(NC(=O)C2CCN(C(=O)[C@@H]3Cc4ccccc4CN3C(=O)OC(C)(C)C)CC2)cc1 | – | – | – | – | –
CN1CCN(c2ncnc3c2[nH]c2ccc(F)cc23)CC1 | ? | – | – | ? | –
Cc1csc(NC(=O)CCS(=O)(=O)c2ccc(Br)cc2)n1 | 23µM | – | – | ? | –
CCC(Sc1nnc(-c2ccc(OC)c(OC)c2)c(-c2ccc(OC)c(OC)c2)n1)C(=O)NC1CCCC1 (configuration not stated) | ? | · | · | 16µM | ·
O=C(CN1CCN(S(=O)(=O)N2CCCCCC2)CC1)Nc1ccc(F)cc1 | – | – | – | – | –
Cc1ccc(-c2nnc(SCC(=O)N/N=C/c3c(C)nn(-c4ccccc4)c3C)n2-c2ccc(C)cc2)cc1 | ? | – | – | ? | –
Cc1cc(Nc2ccc(F)cc2C)n2nc(C)nc2n1 | – | – | – | – | –
COc1cc2ncnc(Nc3cccc(Cl)c3)c2cc1OC | 13µM | · | · | 18µM | ·
Cc1ccc2c(Cl)cc(Cl)c(OCC(=O)Nc3cc(S(=O)(=O)N(C)C)ccc3C)c2n1 | 15µM | ? | – | 23µM | –
Cn1cnc(S(=O)(=O)N2CCCCC2c2cc(C(=O)NCc3ccc(Cl)c(Cl)c3)no2)c1 (configuration not stated) | 6.51µM | – | ? | ? | –
COC(=O)[C@H](CC(C)C)NC(=O)Cn1cnc2c(OCc3ccccc3)ncnc21 | – | – | – | – | –
O=C(O)COc1ccccc1C=NNc1ccc([N+](=O)[O-])cc1S(=O)(=O)Nc1ccc(Cl)cc1 | – | – | – | – | –
Cc1ccc2nc(-c3ccc(NC(=O)COC(=O)c4ccc(Br)o4)cc3)sc2c1 | ? | – | ? | ? | ?
O=C(Nc1ccc2nn(-c3ccccc3)nc2c1)c1cc2ccccc2o1 | 15µM | · | · | ? | ·
CC(C)NC(=O)CSCc1c(Cl)cccc1Cl | 14.6µM | – | – | ? | –
O=C(/C=C/c1ccc(F)cc1)NCCC1=CCCCC1 | 16.4µM | – | – | 20.6µM | –
COCCC(=O)N1CCC(Oc2ccc(C(=O)N(C)C3CCCCC3)cc2)CC1 | ? | – | – | – | –
Cc1cc(-c2ccnc(-n3ncc(C(=O)NCC(C)(C)N4CCOCC4)c3C)n2)c(C)s1 | – | · | · | –[9.04 µM] | ·
SMILES | DT40 TDP1 no CPT | IL1B secr inh | HT1080-NT tox | DT40 TDP1 CPT | HT1080 IDH1KD tx
COC(=O)c1ccc(N=C2SCC(=O)N2C)cc1 | – | – | – | – | –
CC1CCN(c2ccc(NC(=S)NC(=O)c3ccc(-c4cccc([N+](=O)[O-])c4)o3)cc2)CC1 | 10µM | – | ? | 11µM | 6.3µM
CC(C)NC(=O)c1ccc(N(Cc2ccc(Cl)cc2)S(C)(=O)=O)cc1 | – | – | – | – | –
CC(=O)c1sc(NC(=O)C=C(C)C)nc1C | – | – | – | – | –
COc1ccc(-c2csc(C(NC(C)=O)c3ccccc3)n2)cc1 (configuration not stated) | ? | – | – | ? | –
O=c1oc(-c2ccco2)nc2c1cnn2-c1ccccc1 | ? | – | – | ? | –
Cc1cccc(OCC(=O)OCC(=O)N2CCN(C(=O)c3ccco3)CC2)c1C | – | – | – | – | –
